# Measured values from the supplement of paper PMC6555819.
# Tests used:
# Assay in all cases: PBM binding z-score (relative to random genomic background probes); higher = stronger binding; sequences stand for … in GC…GCGATTGACAGCGTAGAATGAAGG
# [1] = system: FXR:RXRa (NR concentration 270 nM, RXRa partner concentration 90 nM)
# In short: (§1)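 Regression normalization was applied to scanned fluorescence from custom Agilent 4×180K protein-binding microarrays. Before scanning, arrays were incubated 1 h with ligand-free nuclear receptor dimers, and binding was detected with antibodies against each partner (one per run). Binding z-scores use the random background probes as reference.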
# [2] = system: LXRa:RXRa (NR concentration 270 nM, RXRa partner concentration 90 nM)
# In short: as §1
# [3] = system: LXRa homodimer (NR concentration 270 nM)
# In short: as §1
# [4] = system: LXRb:RXRa (NR concentration 270 nM, RXRa partner concentration 90 nM)
# In short: as §1
# [5] = system: LXRb homodimer (NR concentration 270 nM)
# In short: as §1
# [6] = system: PPARa:RXRa (NR concentration 270 nM, RXRa partner concentration 90 nM)
# In short: as §1
# [7] = system: PPARg:RXRa (NR concentration 180 nM, RXRa partner concentration 90 nM)
# In short: as §1
# [8] = system: PPARg:RXRa 270nM:90nM, anti-RXR (NR concentration 270 nM, RXRa partner concentration 90 nM)
# In short: as §1
# [9] = system: PPARg:RXRa 30nM:10nM, anti-RXR (NR concentration 30 nM, RXRa partner concentration 10 nM)
# In short: as §1
# [10] = system: PPARg:RXRa 90nM:30nM, anti-RXR (NR concentration 90 nM, RXRa partner concentration 30 nM)
# In short: as §1
# [11] = system: PPARg:RXRa DBDmut IVT, anti-RXR (DBD mutation: RXRa K156A/R161A, NR concentration 270 nM, RXRa partner concentration 90 nM)
# In short: as §1
# [12] = system: PPARg:RXRa IVT, anti-PPARg (NR concentration 270 nM, RXRa partner concentration 90 nM)
# In short: as §1
# [13] = system: PPARg DBDmut:RXRa IVT, anti-PPARg (DBD mutation: PPARg1 K132A/R137A, NR concentration 270 nM, RXRa partner concentration 90 nM)
# In short: as §1
# [14] = system: PPARg DBDmut IVT, anti-PPARg (DBD mutation: PPARg1 K132A/R137A, NR concentration 270 nM)
# In short: as §1
# [15] = system: PPARg homodimer (NR concentration 180 nM)
# In short: as §1
# [16] = system: PXR:RXRa (NR concentration 270 nM, RXRa partner concentration 90 nM)
# In short: as §1
# [17] = system: PXR homodimer (NR concentration 270 nM)
# In short: as §1
# [18] = system: RARa:RXR (NR concentration 270 nM, RXRa partner concentration 90 nM)
# In short: as §1
# [19] = system: RARa homodimer (NR concentration 270 nM)
# In short: as §1
# [20] = system: RARb:RXRa (NR concentration 270 nM, RXRa partner concentration 90 nM)
# In short: as §1
Sequence,PBM binding z-score [1],PBM binding z-score [2],PBM binding z-score [3],PBM binding z-score [4],PBM binding z-score [5],PBM binding z-score [6],PBM binding z-score [7],PBM binding z-score [8],PBM binding z-score [9],PBM binding z-score [10],PBM binding z-score [11],PBM binding z-score [12],PBM binding z-score [13],PBM binding z-score [14],PBM binding z-score [15],PBM binding z-score [16],PBM binding z-score [17],PBM binding z-score [18],PBM binding z-score [19],PBM binding z-score [20]
CAAATTAGGTCACGAAAGGTCAAAGTCGAATGAC,7.62,8.19,7.52,7.45,3.07,6.87,10.1,8.6,6.67,8.69,8.68,8.9,4.28,2.39,5.32,7.26,2.64,7.69,3.07,5.8
ATCTCTAGGTAAAGATGGTTCAGTGAATGCAAAT,-0.0028,0.987,0.171,0.3,0.169,0.594,0.37,0.607,0.44,0.679,1.87,1.65,0.333,0.863,0.000234,0.269,0.428,0.492,0.88,-0.00416
TCTTGTAGATCAATAGAGGTGAAGAAAGTGCGCT,1.02,0.833,-0.122,0.533,-0.232,1.5,0.0312,1.72,2.84,2.21,2.33,1.64,0.582,1.07,-0.35,1.52,-0.318,1.28,0.328,0.777
CGTACAAGGTCAGAGAGGTCAGTGAATGCCGAGT,6.42,5.64,3.38,4.41,0.711,5.09,4.76,4.98,1.97,3.42,3.77,4.39,1.15,1.93,3.94,6.31,12.2,5.87,1.83,5.17
TCTAGTTGATCAAAGGTCACACACTCGAAATGCG,5.64,5.85,3.84,5.63,1.9,5.8,7.89,7.86,7.94,8.62,2.34,4.45,1.08,1.36,4.93,5.73,2.14,6.33,3.64,4.85
ATATGTAGGTTATCGGGTCATGCAGTTTGCGCAT,2.87,3.08,1.26,2.54,0.785,4.99,7.53,6.31,4.45,6.01,7.6,7.68,2.17,1.66,2.79,3.47,2.99,4.11,1.09,2.55
CCTGCTAGCTCATGGTCAGCTAATCTACAGTATG,-0.461,-0.418,-0.46,-0.626,-0.239,-0.737,-0.225,-0.822,-0.885,-0.895,0.183,-0.609,-0.471,-0.109,-0.356,-0.641,-0.376,-0.681,-0.182,-0.0065
CGAACTAGGTCATTGACAGGACAGTGAATAGTAA,4.56,2.89,0.461,2.07,0.0276,4.67,7.66,6.13,3.8,5.54,8.1,8.32,2.23,1.53,1.77,1.89,0.245,2.44,0.499,3.79
GCTAGCAGGCCATTTGGGTCGCTCAATGACGGGC,-0.655,-0.842,-0.846,-1.04,-1.24,-0.407,-0.08,-0.417,-0.944,-0.61,0.479,0.26,-1.18,-1.25,-1.01,-0.81,-0.85,-0.542,-1.69,-0.0207
